An excerpt weighted towards active compounds, which were near 9.4% of everything screened.
SMN2 splice up – enhancers of SMN2 splice variant expression; HEK293 SMN2-luciferase splicing reporter, luminescence, 30-36 h; Potency, µM (titrated, usually from 46.1 µM), hits mostly activators; 210,000 tested, 2.8% active; AID 1458; also: nearly all actives have a fitted effect of over 55% in size
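qHTS luciferase splicing reporter: luminescence rises when SMN2 exon 7 is included in transfected HEK293 cells. Compound exposure lasted 30-36 h at 37C, with 4.5 mM final sodium butyrate as control, followed by a ONE-Glo read.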
ELG1 genotoxic – inducers of genotoxicity in HEK293T ELG1-luciferase cells; HEK293T ELG1-luciferase reporter, luminescence, 16 h; Potency, µM (highest dose often 46 µM), actives largely listed as activators; 330,000 tested, 1.3% active; AID 504466; also: nearly all actives have a fitted effect of over 60% in size
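HEK293T cells expressing luciferase-tagged ELG1 were treated with compound or DMSO for 16 hr at 37°C. Luciferase activity was then read after 30 min with ONE-Glo at room temperature; rising signal flags genetic stress.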
ELG1 repair inh – inhibitors of ELG1-dependent DNA repair in HEK293T cells; HEK293T ELG1-luciferase reporter, luminescence, 16 h; DNA damage induced by 5-fluorouridine; Potency, µM (titrated, usually from 46.1 µM), usual class: inhibitors; 330,000 tested, 2.3% active; AID 504467; also: nearly all actives have a fitted effect of over 55% in size
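Quantitative HTS, concentration-response format. 2,000 cells/well co-treated with 5-fluorouridine and compound, 16 hr in 5% CO2 at 37 °C; ONE-Glo luminescence read after 30 min.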
FLuc counter – inhibits or activates purified firefly luciferase, miR-21 counter-screen; purified FLuc, Km substrates, luminescence inhibition; AID 588342; 360,000 tested, 6.9% active; Potency, µM (top dose mostly 57.5 µM), hits mostly inhibitors; also: nearly all actives have a fitted effect of over 55% in size
Target sequence (P08659 whole entry, looked up): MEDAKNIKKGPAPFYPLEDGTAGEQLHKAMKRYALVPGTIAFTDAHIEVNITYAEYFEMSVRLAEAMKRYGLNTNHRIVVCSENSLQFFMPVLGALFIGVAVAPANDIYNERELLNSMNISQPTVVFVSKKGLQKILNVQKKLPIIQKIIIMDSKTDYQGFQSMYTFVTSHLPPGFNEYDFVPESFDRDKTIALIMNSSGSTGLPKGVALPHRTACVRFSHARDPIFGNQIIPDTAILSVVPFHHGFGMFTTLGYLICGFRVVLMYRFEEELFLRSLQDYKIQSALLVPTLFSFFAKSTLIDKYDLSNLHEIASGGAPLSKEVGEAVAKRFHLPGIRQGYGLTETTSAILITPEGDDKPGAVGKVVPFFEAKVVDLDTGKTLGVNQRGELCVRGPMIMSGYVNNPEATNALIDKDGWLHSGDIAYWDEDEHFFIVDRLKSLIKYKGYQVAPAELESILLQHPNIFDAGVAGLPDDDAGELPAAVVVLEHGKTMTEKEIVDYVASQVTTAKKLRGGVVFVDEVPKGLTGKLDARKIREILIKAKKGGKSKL
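Purified P. pyralis luciferase, 10 nM final, with Km-level 10 uM D-luciferin and 10 uM ATP in 50 mM Tris acetate pH 7.5, 10 mM Mg acetate, 0.01% Tween-20, 0.05% BSA; 6-point qHTS titration about 60 µM downward; luminescence read.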
Rab9 promoter act – activates the Rab9 promoter. Huh7 Rab9 promoter-luciferase reporter, luminescence, 24 h. Potency, µM (top dose mostly 9.22 µM), actives largely listed as activators. 320,000 tested, 2.8% active; also: nearly all actives have a fitted effect of over 60% in size
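Cells were plated at 1500 per well in reduced-serum medium with 10% FBS and left 2 h. Compound in DMSO was then added for 24 h at 37 °C. Reporter signal was read by luminescence after 10 min with luciferase detection reagent.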
NPC1 prom act – activators of NPC1 promoter; Huh7 NPC1 promoter luciferase reporter, 24 h; Potency, µM (titrated, usually from 9.22 µM), hits mostly activators; 320,000 tested, 2.4% active; also: nearly all actives have a fitted effect of over 60% in size
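Stable NPC1-promoter luciferase Huh7 line; cpd (DMSO) 24 h, 37 °C, 5% CO2; Amplite luciferase reagent 10 min RT; luminescence readout. qHTS format.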
Large screens that a line does not name were inactive. Calls follow the shape of the dose curve; as a rule, active = well fitted curve in the direction sought with a large enough effect; inconclusive = small, poorly fitted or top-dose-only effect, or another doubt; inactive = no such curve, though single readings can be large; an effect the other way counts as inactive or inconclusive.

COc1cccc2sc(Nc3nc(-c4cc5ccccc5oc4=O)cs3)nc12	ELG1 repair inh inconclusive, FLuc counter inconclusive
COc1cc(NC(=O)CCC(=O)Nc2ccc3nc(N4CCOCC4)cc(C)c3c2)cc(OC)c1OC	ELG1 repair inh inconclusive, FLuc counter 15.1µM (no result: SMN2 splice up)
Cc1ccccc1C(=O)N(Cc1ccc(N(C)C)cc1)Cc1ccco1	none (no result: ELG1 genotoxic, ELG1 repair inh, Rab9 promoter act, NPC1 prom act)
COc1ccc(OC)c(Nc2nc(-c3ccncc3)nc3ccccc23)c1	ELG1 repair inh inconclusive (no result: SMN2 splice up)
Cc1cc(SCC(=O)N/N=C/c2ccc(O)c(O)c2)c(C)cc1Br	none
CC(OC(=O)CNC(=O)c1ccccc1F)C(=O)Nc1nc(-c2ccccc2)cs1 (centres undefined)	SMN2 splice up 12.6µM, ELG1 genotoxic inconclusive, ELG1 repair inh inconclusive, FLuc counter inconclusive, Rab9 promoter act inconclusive, NPC1 prom act inconclusive
CCOc1ccc(N(CC)S(=O)(=O)N2CCCC(C(=O)NCc3ccccc3OCC)C2)cc1 (centres undefined)	none (no result: SMN2 splice up, ELG1 genotoxic, ELG1 repair inh, Rab9 promoter act, NPC1 prom act)
O=C(Nc1nc2ccc(F)cc2s1)C1CCCO1 (centres undefined)	SMN2 splice up 15.8µM, ELG1 genotoxic inconclusive, ELG1 repair inh inconclusive, FLuc counter 6.75µM, Rab9 promoter act 2.24µM, NPC1 prom act 1.12µM
CC1=Nn2c(nnc2-c2n[nH]c3c2CCC3)SC1	none
C/C=C\C=C/C(=O)Nc1cccc(C2=NOC3(C2)C[C@@H](C(N)=O)N(C(=O)/C=C/C=C\C)C3)c1 (some centres undefined)	ELG1 repair inh inconclusive, FLuc counter 19µM (no result: SMN2 splice up)
O=C(NCCN1CCN(c2cccc(Cl)c2)CC1)C1COc2ccccc2C1 (centres undefined)	none (no result: SMN2 splice up, ELG1 genotoxic, ELG1 repair inh, Rab9 promoter act, NPC1 prom act)
O=C(NCc1ccco1)c1ccc2c(c1)N(Cc1ccccc1F)C(=O)c1ccccc1S2(=O)=O	none (no result: ELG1 genotoxic, ELG1 repair inh, Rab9 promoter act, NPC1 prom act)
O=C(c1cnn2c(C(F)(F)F)cc(-c3ccc(Br)cc3)nc12)N1CCOCC1	ELG1 repair inh inconclusive (no result: SMN2 splice up)
CC1=C(/C=C/C(C)=C/C=C/C(C)=C/C=C/C=C(C)/C=C/C=C(C)/C=C/C2=C(C)C(=O)C(O)CC2(C)C)C(C)(C)CC(O)C1=O (centres undefined)	none (no result: ELG1 genotoxic, ELG1 repair inh, FLuc counter, Rab9 promoter act, NPC1 prom act)
COc1cccc(-c2csc(NC(=O)Oc3ccccc3)n2)c1	ELG1 repair inh inconclusive, FLuc counter 12µM
CC(C)(C)OC(=O)N1CCC(c2c(C(=O)NC3CCCCC3)cnn2-c2cccc(Cl)c2)CC1	none (no result: SMN2 splice up, ELG1 genotoxic, ELG1 repair inh, Rab9 promoter act, NPC1 prom act)
S=c1[nH]nc(CSCCOc2ccccc2)o1	none (no result: SMN2 splice up)
Nc1ccc2nc(NC(=O)C3CCCCC3)sc2c1	SMN2 splice up 14.1µM, ELG1 genotoxic 20.6µM, ELG1 repair inh inconclusive, FLuc counter 6.75µM, Rab9 promoter act 4.47µM, NPC1 prom act inconclusive
CCn1c(SCC(=O)c2ccc(Cl)cc2)nnc1-c1cccs1	FLuc counter 23.9µM
O=C(Nc1nnc(-c2ccncc2)s1)C1CCCO1 (centres undefined)	SMN2 splice up inconclusive, ELG1 repair inh inconclusive
Clc1ccc(/C=C/c2ncc[nH]2)c(Cl)c1	ELG1 genotoxic inconclusive, ELG1 repair inh inconclusive, FLuc counter 2.4µM, Rab9 promoter act 2.8µM, NPC1 prom act 2.8µM (no result: SMN2 splice up)
Cc1cc(C(=O)COc2ccc3ccc(=O)oc3c2)c(C)n1Cc1cccs1	ELG1 repair inh inconclusive, FLuc counter inconclusive
CCOc1ccc(C(=O)Nc2ccc3[nH]ncc3c2)cc1	ELG1 repair inh inconclusive, FLuc counter 1.3µM, Rab9 promoter act 1.4µM, NPC1 prom act 1.3µM (no result: SMN2 splice up)
CCOC(=O)c1c(NC(=O)c2ccccc2C(=O)O)sc2c1CCCC2	none (no result: SMN2 splice up)
[O-]/[N+](=C\C=C\c1ccccc1)c1ccccc1	ELG1 genotoxic inconclusive, ELG1 repair inh inconclusive, FLuc counter 4.8µM, Rab9 promoter act 1.8µM, NPC1 prom act 2.5µM (no result: SMN2 splice up)
Cc1ccc2nc3sc(C(=O)Nc4ccc(F)cc4)cc3cc2c1	none (no result: SMN2 splice up, ELG1 genotoxic, ELG1 repair inh)
Cc1cc(C(=O)CN2C(=O)C(=O)N(Cc3ccccc3)C2=O)c(C)n1CC1COc2ccccc2O1 (centres undefined)	ELG1 repair inh 6.51µM
Cc1ccc(C)c2nc3sc(C(=O)O)cc3cc12	FLuc counter 24µM
